Experiment [1] is described as follows: qHTS assay to identify small molecule agonists of the constitutive androstane receptor (CAR) signaling pathway - cell viability counter screen (AID 1224836). Further: nearly all actives have a fitted effect of over 45% in size. In outline:
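Viability read-out: CellTiter-Fluor fluorescence after 23 h compound exposure at 37 C/5% CO2 in double-stable HepG2-CYP2B6-hCAR cells, with PK11195 present at 0.75 uM final; compounds tested in 15-point titration.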
On the technique in general: Quantitative high-throughput screening tests each substance at several concentrations.

Experiment [2] in a line: qHTS assay to identify small molecule antagonists of the constitutive androstane receptor (CAR) signaling pathway - cell viability counter screen (AID 1224837). Further: nearly all actives have a fitted effect of over 45% in size. The essentials: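 Using CellTiter-Fluor, viability is scored in HepG2 cells stably carrying hCAR and a 2.2kb CYP2B6 reporter after 23 hr compound exposure across 15 concentrations, with CITCO present at 50 nM.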

The target of experiment [3] is Nuclear receptor subfamily 1 group I member 3 (Homo sapiens) (UniProt Q14994). In words: qHTS assay to identify small molecule antagonists of the constitutive androstane receptor (CAR) signaling pathway (AID 1224838).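 Further: HepG2 cells stably expressing hCAR with CYP2B6 luciferase reporter stimulated by CITCO; nearly all actives have a fitted effect of over 40% in size.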 The essentials: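 Reporter luminescence was quantified after 24 h exposure of hCAR/CYP2B6-2.2kb double-stable HepG2 cells to compounds at 15 concentrations in the presence of 50 nM CITCO final.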

Experiment [4] shares this target. In words: qHTS assay to identify small molecule agonists of the constitutive androstane receptor (CAR) signaling pathway (AID 1224839). Further: nearly all actives have a fitted effect of over 15% in size. The essentials: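 Luminescence read-out (ONE-Glo, 30 min, room temperature) from double-stable HepG2-CYP2B6-hCAR cells exposed 24 h to 15-point compound series in presence of 0.75 uM PK11195 final.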
A short description of experiment [5]: qHTS assay to identify small molecule antagonists of the estrogen related receptor signaling pathway with the pleiotropic PPARgamma coactivator (PGC) from Tox21 10K library - cell viability counter screen (AID 1224840; active means well fitted cell-killing curve with a large enough effect in the repeat runs, not every such curve was filed as active; further: nearly all actives have a fitted effect of over 40% in size). In outline: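 Here the PGC/ERR cells serve as a cytotoxicity control: they are exposed to compounds for 17.5 hours at 37 C, and live-cell signal is quantified using CellTiter-Fluor fluorescence.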

Experiment [6] can be described thus: qHTS assay to identify small molecule antagonists of the estrogen related receptor signaling pathway with the pleiotropic PPARgamma coactivator (PGC) from Tox21 10K library (AID 1224841; call rule not given here; further: actives are mostly falling curves and most rising ones were filed inactive; nearly all actives have a fitted effect of over 50% in size; further: potency means the concentration at half of the fitted maximal effect). The essentials: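 Each well held 2,000 PGC/ERR cells, pre-incubated six hours (37 C, 5% CO2). Test substances in DMSO were added by pin tool and left for 18 h at 37 C before luciferase detection by One-Glo.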

A short description of experiment [7]: qHTS assay to identify small molecule agonists of the estrogen related receptor signaling pathway with the pleiotropic PPARgamma coactivator (PGC) from Tox21 10K library (AID 1224842). Further: nearly all actives have a fitted effect of over 15% in size. The essentials: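 PGC/ERR reporter cell line, 2,000 cells per well, incubated 6 h at 37 C before 23 nL compound in DMSO was added. After 18 h at 37 C, One-Glo luminescence read following 30 min at room temperature.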

Experiment [8] has as its target Thyrotropin receptor (Homo sapiens) (UniProt P16473). The experiment in a line: qHTS assay to identify small molecule agonists of the thyroid stimulating hormone receptor (TSHR) signaling pathway (AID 1224843; calls by dose curve; further: nearly all actives have a fitted effect of over 45% in size). The essentials:
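Steps: seed 800 TSHR-HEK293 cells per well; add test compound and hold 30 min at ambient temperature; dispense cAMP-d2 then anti-cAMP cryptate; incubate 1 h at ambient; measure fluorescence intensity.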

Experiment [9] is described as follows: qHTS assay to identify small molecule agonists of the hypoxia (HIF-1) signaling pathway - cell viability counter screen (AID 1224844; calls by dose curve; further: nearly all actives have a fitted effect of over 50% in size). In outline: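 Multiplexed with the HRE beta-lactamase assay, this viability read used CellTiter-Glo luminescence (30 min, RT) on HRE-bla ME-180 cells treated 17 hrs with compounds in 0.5% dialyzed FBS medium.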
A short description of experiment [10]: qHTS assay to identify small molecule agonists of H2AX (AID 1224845; active means well fitted activation curve with a large enough effect in the signal ratio in the repeat runs, not every such curve was filed as active; the % refers to the signal ratio). In outline: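 Wild-type CHO-K1 cells, plated overnight, exposed 3hr at 37C to 15 concentrations (0.76% DMSO final). Lysed, then HTRF anti-pH2AX (S139) cryptate and anti-H2AX-d2 antibodies, 24 hr room temperature; 665/620 nm emission read.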
The nature of experiment [11]: qHTS assay to identify small molecule agonists of the hypoxia (HIF-1) signaling pathway (AID 1224846; active means well fitted activation curve with a large enough effect in the signal ratio in the repeat runs, not every such curve was filed as active; the % refers to the signal ratio). In outline: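 Hypoxia-pathway activation was scored as increased beta-lactamase from an HRE-controlled reporter in ME-180 cells; plated at 2,000 cells per well with 0.5% dialyzed FBS, they were exposed 17 hrs to compounds and then given CCF4-AM.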
The nature of experiment [12]: qHTS assay to identify small molecule agonists of H2AX - cell viability counter screen (AID 1224847; calls by dose curve; further: top concentration of the series differs between compounds; nearly all actives have a fitted effect of over 30% in size). The essentials:
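CHO-K1 wt, 1000 cells/well, o/n 37C; cpds 15 conc, 3 h 37C, 0.76% DMSO; CellTiter-Glo, 30 min RT, luminescence.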

A short description of experiment [13]: qHTS assay to identify small molecule agonists of the estrogen related receptor (ERR) signaling pathway from Tox21 library (AID 1224849; calls by dose curve; further: nearly all actives have a fitted effect of over 15% in size). Particulars: ERR reporter cell line, ONE-Glo luciferase, 18 h; at 92.4 µM (top of the series). The essentials:
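Six hours post-seeding at 37 C/5% CO2, ERR cells receive DMSO-solubilised compounds; after 18 h at 37 C, ONE-Glo reagent is applied and luminescence recorded.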

Experiment [14] in a line: qHTS RealTime-Glo MT Cell Viability Assay in HepG2 cells - 24 hour (AID 1224867). Further: nearly all actives have a fitted effect of over 50% in size. The essentials:
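Real-time, nonlytic viability: 600 HepG2 cells/well mixed with NanoLuc enzyme plus prosubstrate; 5 h settle, compound (DMSO) added by pintool; luminescence monitored over 40 h at 37 C.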

Experiment [15] is described as follows: qHTS RealTime-Glo MT Cell Viability Assay in HEK293 cells - 32 hour (AID 1224868). Further: top concentration of the series differs between compounds; nearly all actives have a fitted effect of over 50% in size. The essentials:
(§1)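 Cells + reagent dispensed (600 cells/well, HEK293) → 5 h at 37 C/5% CO2 → 23 nL compound in DMSO pinned → 40 h at 37 C → luminescence read at 0, 8, 16, 24, 32, 40 h.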

Experiment [16] is described as follows: A CellTox Green Cytotoxicity Assay to monitor cytotoxicity in HEK293 cells - 0 hour (AID 1224869). Further: nearly all actives have a fitted effect of over 50% in size. In outline:
(§2)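 Seeding of HEK293 cells together with cytotoxicity dye preceded a 5 h incubation at 37 C/5% CO2. Test compounds in DMSO were then added and fluorescence monitored across 40 h.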

Experiment [17] in a line: qHTS RealTime-Glo MT Cell Viability Assay in HepG2 cells - 40 hour (AID 1224870). Further: nearly all actives have a fitted effect of over 50% in size. The essentials:
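HepG2 cells (600/well) mixed with RealTime-Glo MT reagent, settled 5 h at 37 C/5% CO2 before compound addition. Nonlytic NanoLuc luminescence from viable-cell prosubstrate reduction read repeatedly during 40 h treatment at 37 C.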

The nature of experiment [18]: A CellTox Green Cytotoxicity Assay to monitor cytotoxicity in HEK293 cells - 40 hour (AID 1224871). Further: nearly all actives have a fitted effect of over 45% in size. In outline: as §2
Experiment [19] can be described thus: qHTS RealTime-Glo MT Cell Viability Assay in HEK293 cells - 16 hour (AID 1224872). The essentials: as §1
A short description of experiment [20]: qHTS assay to identify small molecule antagonists of the estrogen related receptor (ERR) signaling pathway from Tox21 library (AID 1224848). Further: nearly all actives have a fitted effect of over 50% in size. Further: potency means the concentration at half of the fitted maximal effect. The essentials:
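Luminescent reporter read-out (ONE-Glo) from NTP's ERR cell line after 18 h treatment at 37 C with DMSO-dissolved Tox21 compounds; cells pre-plated 6 h beforehand at 2,000 per well.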

“And” between values parts separate entries of the source, which are not always exact repeats. Identical values can stand only once. Records with an inconclusive call do not appear. Some compounds were tested as several samples or in several runs, with calls that do not always agree. The source made the active and inactive calls. Unless noted, the call rests on the fitted dose curve; in most records, active means well fitted curve in the direction sought with a large enough effect in the repeat runs; inconclusive means weak or mixed curves; inactive means no such curve, though single readings can be large; an effect the other way counts as inactive or inconclusive.

The record followed here is PubChem BioAssay (Tox21).
On the % scale 0 is the no-effect control and ±100 the full control effect.

Chain of Thyrotropin receptor (Homo sapiens) (P16473 whole entry, looked up): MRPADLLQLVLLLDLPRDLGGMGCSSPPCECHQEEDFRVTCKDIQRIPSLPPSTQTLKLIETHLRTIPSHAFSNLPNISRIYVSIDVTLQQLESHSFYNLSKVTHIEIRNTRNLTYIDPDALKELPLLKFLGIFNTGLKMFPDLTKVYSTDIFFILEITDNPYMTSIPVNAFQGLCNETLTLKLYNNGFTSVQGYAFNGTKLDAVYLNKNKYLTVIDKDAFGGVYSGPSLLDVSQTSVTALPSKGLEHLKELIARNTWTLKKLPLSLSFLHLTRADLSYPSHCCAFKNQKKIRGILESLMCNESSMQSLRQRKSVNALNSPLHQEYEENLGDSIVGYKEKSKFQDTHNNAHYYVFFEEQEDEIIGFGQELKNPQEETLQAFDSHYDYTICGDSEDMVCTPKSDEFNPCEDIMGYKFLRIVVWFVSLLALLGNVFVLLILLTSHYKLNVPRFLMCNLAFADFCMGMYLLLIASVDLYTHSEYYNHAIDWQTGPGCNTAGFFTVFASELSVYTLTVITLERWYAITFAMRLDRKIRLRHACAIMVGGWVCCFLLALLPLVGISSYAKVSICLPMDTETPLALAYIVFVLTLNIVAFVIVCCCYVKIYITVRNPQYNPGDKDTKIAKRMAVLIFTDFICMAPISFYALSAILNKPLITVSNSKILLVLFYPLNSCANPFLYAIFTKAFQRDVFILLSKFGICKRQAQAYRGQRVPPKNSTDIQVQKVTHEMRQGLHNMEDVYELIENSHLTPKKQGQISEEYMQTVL
Chain of Nuclear receptor subfamily 1 group I member 3 (Homo sapiens) (Q14994 whole entry, looked up): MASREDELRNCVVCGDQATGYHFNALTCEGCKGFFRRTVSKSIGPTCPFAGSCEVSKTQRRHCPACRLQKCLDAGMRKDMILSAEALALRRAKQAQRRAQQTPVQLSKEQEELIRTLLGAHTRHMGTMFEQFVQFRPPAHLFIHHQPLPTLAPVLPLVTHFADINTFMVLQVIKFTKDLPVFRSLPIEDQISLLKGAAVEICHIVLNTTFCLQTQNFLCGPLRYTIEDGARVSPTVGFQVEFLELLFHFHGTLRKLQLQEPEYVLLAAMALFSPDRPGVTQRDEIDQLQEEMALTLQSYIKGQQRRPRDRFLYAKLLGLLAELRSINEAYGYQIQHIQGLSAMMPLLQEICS

For `Cc1occc(=O)c1OC(=O)C(C)C`, the Potency result in experiment [1], in experiment [2], in [3], in experiment [4], in experiment [5] and in experiment [6] was “inactive” each time. Moreover, the Potency entry in experiment [7], in experiment [8], in experiment [9], in experiment [10], in experiment [11] and in [12] was “inactive” in each case. For the same compound, the Potency entry in [14], in experiment [15], in experiment [16], in [17], in [18] and in experiment [19] was “inactive” in each case. Moreover, the activity change, positive = activation in [13] was 1.53% (inactive).

As to `CCCCOCCOC(=O)c1ccccc1C(=O)OCCOCCCC`, the Potency entry in [1], in experiment [2], in [3], in [4], in experiment [5] and in experiment [7] was “inactive” in each case. Moreover, the Potency entry in experiment [8], in [9], in [10], in experiment [11], in experiment [12] and in experiment [14] was “inactive” in each case. Moreover, the Potency entry in [15], in experiment [17], in [18] and in experiment [19] was “inactive” in each case. The Potency in experiment [6] was 16.9 µM (active) and inactive; in experiment [20], 26.7 µM (active) and 30.6 µM (active). For the same compound, the activity change, positive = activation in [13] is -34.9% (inactive) and -38.2% (inactive).

As for `CCCC(=O)c1ccccc1`, the Potency entry in experiment [1], in experiment [2], in experiment [3], in [4], in experiment [5] and in experiment [6] was “inactive” in each case. Moreover, the Potency result in [7], in experiment [8], in experiment [9], in experiment [10], in experiment [11] and in experiment [12] was “inactive” each time. For the same compound, the Potency entry in experiment [20], in experiment [14], in experiment [15], in [16], in experiment [18] and in experiment [19] was “inactive” throughout. For the same compound, in experiment [13], the activity change, positive = activation is 1.85% (inactive).

Take `CCCCCCC(O)CCCCCCCCCCC(=O)O` (configuration not stated): the Potency entry in [1], in experiment [2], in experiment [3], in experiment [4], in experiment [5] and in [6] was “inactive” each time. Besides, the Potency entry in [7], in experiment [8], in experiment [9], in experiment [10], in experiment [11] and in experiment [12] was “inactive” each time. The Potency result in experiment [14], in [15], in experiment [16] and in [18] was “inactive” throughout. The activity change, positive = activation in experiment [13] was -9.99% (inactive) and -15.5% (inactive).

Consider `CCOC(=O)C(C)C(C)=O` (configuration not stated), for which the Potency result in [1], in [2], in experiment [3], in [4], in experiment [5] and in experiment [6] was “inactive” throughout. In addition, the Potency result in [7], in experiment [8], in [9], in [10], in experiment [11] and in experiment [12] was “inactive” throughout. For the same compound, the Potency result in experiment [20], in experiment [14], in [15], in experiment [16], in experiment [17] and in experiment [18] was “inactive” in each case. Further, the Potency entry in experiment [19] is “inactive”. In addition, the activity change, positive = activation in experiment [13] was 5% (inactive).

With `O=Cc1ccc(Cl)cc1`, the Potency result in experiment [1], in experiment [2], in [3], in experiment [4], in [5] and in [6] was “inactive” throughout. Also, the Potency entry in experiment [7], in experiment [8], in experiment [9], in experiment [10], in experiment [11] and in experiment [12] was “inactive” each time. Also, the Potency result in experiment [14], in experiment [15], in experiment [16], in [17] and in [18] was “inactive” in each case. In addition, the activity change, positive = activation in experiment [13] was -1.47% (inactive).
